Only some compounds are listed: those with a hit (about 4.8% of all), similar ones and a draw of the others.
DRD3 agonist = activates the human D3 dopamine receptor; AID 652048; P35462; max activation, %; D3R DiscoveRx beta-arrestin cells, luminescence, 90 min; 0.58% of 410,000 active; in the data active = max activation above about 30%
Target sequence (P35462 whole entry, looked up): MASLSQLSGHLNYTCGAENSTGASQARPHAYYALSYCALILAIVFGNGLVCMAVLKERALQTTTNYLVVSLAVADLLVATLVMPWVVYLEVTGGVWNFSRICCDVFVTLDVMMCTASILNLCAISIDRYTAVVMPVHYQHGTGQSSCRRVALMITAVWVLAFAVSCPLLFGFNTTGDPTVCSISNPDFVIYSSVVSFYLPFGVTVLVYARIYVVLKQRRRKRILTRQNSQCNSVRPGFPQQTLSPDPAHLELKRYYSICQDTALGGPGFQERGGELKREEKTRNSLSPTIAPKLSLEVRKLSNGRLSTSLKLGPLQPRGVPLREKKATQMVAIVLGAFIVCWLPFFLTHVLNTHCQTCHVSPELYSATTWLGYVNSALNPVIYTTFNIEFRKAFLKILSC
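Cells at 1500/well, incubated overnight, then treated with pinned compounds (dopamine as control) for 90 min at 37 degrees C. DiscoveRx reagent added for 30 - 60 minutes at room temperature; luminescence read.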
TGFb SMAD3 inh = inhibitors of TGF-b signaling; HepG2 CAGA-GFP TGF-b/SMAD3 reporter, GFP fluorescence, 18 h; TGF-beta stimulated, 500 pg/mL final; Potency, µM (doses to about 46.1 µM), most hits filed as inhibitors; 1.2% of 410,000 active; AID 588855; note: nearly all actives have a fitted effect of over 65% in size
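Using HEPG2 CAGA-GFP reporter cells at 1000 cells/well, we pinned test compounds, stimulated with recombinant TGF-beta (500 pg/mL final) and measured total well GFP after 18 h.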
ATXN2 expr inh = inhibitors of ATXN2 expression | HEK-293 ATXN2-luciferase reporter, luminescence, 24 h | Potency, µM (series often up to 57 µM), most hits filed as inhibitors | 0.72% of 360,000 active; note: nearly all actives have a fitted effect of over 55% in size
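qHTS (up to 57 uM final) was run with 24 h compound exposure of reporter cells at 37 °C. Each well was multiplexed: SteadyGlo luminescence measured ATXN2-luciferase expression after a fluorogenic Gly-Phe-AFC viability readout (25 uM final).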
HepG2 viability = counter-screen for TGF-b inhibitors: cytotoxicity in HepG2 cells | 0.76% of 410,000 active | HepG2 CAGA-GFP viability, ATP luminescence, 18 h | AID 588856 | Potency, µM (titrated, usually from 46.1 µM), actives largely listed as cytotoxic
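HepG2 CAGA-GFP cells (1000/well, DMEM with 1% FBS) received compound, then TGF-beta at 500 pg/mL final, and were incubated 18 hours at 37 degrees C. Viability was read by CellTiter-Glo luminescence. Media-only wells were set as complete cell-killing and DMSO as no toxicity.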
ATXN viability = reduces viability in counter-screen for ATXN expression inhibitors; Potency, µM (highest dose often 56.7 µM), usual class: cytotoxic; S2 cells (HEK-293 line with an ATXN2-luciferase reporter) viability, CellTiter-Fluor protease fluorescence, 24 h; 0.49% of 400,000 active; note: nearly all actives have a fitted effect of over 40% in size
DRD3 antagonist = D3 dopamine receptor (human) antagonism; P35462; D3R cells, DiscoveRx beta-arrestin luminescence, antagonist mode; stronger effect = lower value; max response, negative = inhibition, %; 2.5% of 360,000 active; AID 652054; in the data active = max response below about -50%; inconclusive = no clear call, values can overlap the other calls
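Cells expressing the human receptor were seeded at 1500 cells/well, incubated overnight at 37 degrees C in 5% CO2, then exposed to library compounds with dopamine controls for 90 minutes at 37 degrees C before luminescent detection.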
Hits are given with their value; . = inactive; ? = inconclusive; / = not tested or not shown; [ ] = remark or other dose. Unless noted, calls come from the whole dose curve; as a rule, active = well fitted curve in the direction sought with a large enough effect; inconclusive = small, poorly fitted or top-dose-only effect, or another doubt; inactive = no such curve, though single readings can be large; an effect the other way counts as inactive or inconclusive.

SMILES	DRD3 agonist	TGFb SMAD3 inh	ATXN2 expr inh	HepG2 viability	ATXN viability	DRD3 antagonist
Cc1ccc(CCNC(=O)c2cc(S(=O)(=O)N3CCCC3)cn2C)cc1	.	.	.	.	.	-145
COCCn1c(CCC(=O)Nc2ccc(C)c(Cl)c2)nc2cccnc21	.	.	.	.	.	/
CCN1C(=O)CC(CC(=O)N2CCC(c3nc4ccc(F)cc4[nH]3)CC2)(c2ccccc2C)C1=O (stereo unspecified)	/	/	/	/	.	/
COc1ccc(N2CC(NC(=O)COc3ccccc3C)CC2=O)cc1OC (stereo unspecified)	.	.	.	.	.	/
COc1ccc(C(CCNCc2ccc(N(C)C)cc2)c2ccccc2OC)cc1 (stereo unspecified)	.	?	?	.	.	-54.6
Cc1cccc(C)c1OCc1cn(CC(=O)c2ccc(O)cc2)nn1	.	.	.	.	.	-61.5
CCn1cc([N+](=O)[O-])c(C(=O)N2CCCC2)n1	32	.	.	.	.	.
N#Cc1ccsc1NC(=O)c1ccc(Cl)c([N+](=O)[O-])c1	.	7.08µM	/	.	.	.
CCOC(=O)Nc1ccc2c(c1)N(C(=O)N1CCN(C)CC1)c1ccccc1S2	.	.	.	.	.	.
CC(C)(C)c1cc(CN2CCOCC2)c(C(=O)O)o1	.	.	.	.	.	-81
CCOC(=O)C1Nc2ccccc2C2c3ccccc3CC12 (stereo unspecified)	.	?	.	.	.	.
Cc1ccccc1N1CCN(Cc2c(C#N)c3ccccc3n2C)CC1	.	.	.	.	.	-56.5
Cc1ccc(CN2C(=O)CN(C3CCC(C)CC3)C(=O)C2c2ccc(F)cc2)cc1 (stereo unspecified)	.	.	/	.	/	/
COc1ccccc1Nc1nn2c(=O)c3ccc(C(=O)NCCC4=CCCCC4)cc3nc2s1	.	5µM	3.2µM	5µM	/	/
Cn1c(CCNC(=O)c2ccc(Cl)c(Cl)c2)nnc1SCc1ccc(Cl)c(Cl)c1	.	.	.	.	.	-53
COc1cccc(Nc2nc(C(N)CCc3ccccc3)cs2)n1 (stereo unspecified)	.	?	28µM	.	?	.
CNC(=O)c1cccc(-c2ccc3c(N4CCOC[C@H]4C)nc(N4CCOC[C@H]4C)nc3n2)c1	/	/	.	/	/	/
Cc1ccccc1OCC(=O)NCC(=O)OCc1ccc2ccccc2c1	/	.	/	.	/	/
O=C1CCC[C@@H]2C[C@@]3(C[C@@H]4CCN1[C@H]24)Nc1cc([N+](=O)[O-])ccc1NC3=NCc1ccccc1	/	.	/	.	/	/
CC(NC(=O)c1cccc(Cn2cc([N+](=O)[O-])cn2)c1)c1ccc(C(C)(C)C)cc1 (stereo unspecified)	.	.	.	.	.	.
Cc1cc(C)c(S(=O)(=O)Nc2cc(SCC(=O)O)c(O)c3ccccc23)cc1C	.	?	?	.	/	-54
CCOC(=O)c1c(NC(=O)c2nc(S(C)(=O)=O)ncc2Cl)sc(C(C)=O)c1C	.	?	/	.	/	/
COc1ccc(-n2nc3cc(C)c(NC(C)=O)cc3n2)cc1	.	.	8.9µM	.	.	.
O=C(Nc1ccc2oc(-c3ccncc3)nc2c1)c1cccs1	.	.	.	.	.	.
Cc1cc(O)c(-c2cc(O)c(C)cc2O)cc1O	.	?	/	22µM	?	?
SMILES	DRD3 agonist	TGFb SMAD3 inh	ATXN2 expr inh	HepG2 viability	ATXN viability	DRD3 antagonist
CCN1CCc2nc3sc(C(=O)c4ccccc4)c(N)c3cc2C1	.	.	.	.	?	/
CCN(CC)CCNc1cc(C)nc2c1C(=O)C(=O)C=C2N1CCCCC1	.	6.3µM	/	.	14µM	.
CCN1CCc2c(sc3c2c(NCc2ccco2)nc2nnnn23)C1	.	.	.	.	.	-65
O=C(Oc1cccc2cccnc12)c1cccc(N2C(=O)C3C4CCC(C4)C3C2=O)c1 (stereo unspecified)	.	?	.	.	/	-88
COc1ccc(F)cc1C(=O)C1CCCN(Cc2cnc(N3CCCC3)s2)C1 (stereo unspecified)	.	.	.	.	.	-59
CCCN1CCN(CCCNC(=O)c2ccc3c(c2)sc2nc(-c4ccc(C)cc4)cn23)CC1	.	?	/	.	/	/
CC[C@H](C)[C@H]1CNC(=S)N1CC1CCN(CCCCc2ccccc2)CC1	.	.	.	.	.	-65
NC(=O)c1cccc(Nc2nc(C(N)Cc3ccc(C(F)(F)F)cc3)cs2)n1 (stereo unspecified)	.	?	28µM	.	?	.
Clc1ccc(-n2c(Cc3ccccc3)nnc2SCc2nc(-c3cccs3)no2)cc1	.	?	.	.	.	/
CN(C)Cc1c(C(=O)NCCOc2ccc(C(=O)NO)cc2)oc2ccccc12	/	/	.	/	/	/
Cc1cc(O)c(C=Nc2ccc(N3CCOCC3)cc2)c(C)c1Cl	.	.	.	.	.	.
Cc1cccc(NC(=O)c2ccc(CN3CCN(Cc4ccccc4)CC3)cc2)c1	.	.	.	.	.	.
O=[N+]([O-])c1ccccc1S(=O)(=O)N1CCN(C2CCN(Cc3ccccc3)CC2)CC1	.	.	.	.	.	-76
O=[N+]([O-])c1ccc(/C=N/Nc2ccc3ccccc3c2)o1	.	.	.	.	?	-89
COc1ccc(CCNC(=O)COC(=O)c2ccc([N+](=O)[O-])o2)cc1	.	.	.	.	.	.
Cn1c(-c2ccc(F)cc2)cnc1NCc1ccc(C#N)cc1	.	.	.	.	.	-73
Cc1cccc2c1-c1sc(C(=O)N3CCN(c4ccccc4)CC3)cc1CO2	.	.	.	.	.	/
CC(C)N1CCC(=NNc2ccc(S(=O)(=O)N3CCOCC3)cc2[N+](=O)[O-])CC1	.	?	.	.	.	.
Cc1ccc(C(=O)CC(=O)c2cc(Cl)ccc2O)cc1	.	?	.	.	.	.
Cc1ccc2c(CC(=O)N3CCOc4ccc(CN5CCOCC5)cc4C3)cc(=O)oc2c1	/	/	/	/	.	/
S=C(Nc1ccc(Cl)cc1)NC1CC2CCC(C1)N2Cc1ccccc1 (stereo unspecified)	.	?	.[11.3 µM]	.	.	-76
COc1ccc(CNc2ncnc3nc[nH]c23)cc1	/	.	/	.	/	/
COc1ccc(C[C@@H]2CN3C(=NC[C@@H]3C)N2CCNC(=O)c2ccc(C)c(Br)c2)cc1	.	.	.	.	?	-51.7

Screening data deposited in PubChem BioAssay by National Center for Advancing Translational Sciences (NCATS).
